# Results as given in PubChem BioAssay (NCATS).
# “And” between values parts separate entries of the source, which are not always exact repeats. Identical values can stand only once. Records with an inconclusive call do not appear. Where a call stands in place of a potency, no number is given. A number with no mark means an inactive call. The source made the active and inactive calls. Unless noted, calls follow the shape of the dose curve; as a rule, active = well fitted curve in the direction sought with a large enough effect; inconclusive = small, poorly fitted or top-dose-only effect, or another doubt; inactive = no such curve, though single readings can be large; an effect the other way counts as inactive or inconclusive.
# How the values were obtained:
# [1] = target: Cellular tumor antigen p53 (Homo sapiens) (UniProt P04637); test: Primary qHTS for small molecule compounds that upregulate eGFP-tagged delta133p53alpha (in N-terminal) cells. (AID 2060322); details: NCI-H358 eGFP-delta133p53alpha fluorescence, 24 h; activation: stronger effect = higher value; also: nearly all actives have a fitted effect of over 75% in size; also: potency is read from the fitted curve at half-maximal effect; as to activation: series mostly up to about 56 µM
# Cellular tumor antigen p53 (Homo sapiens), sequence (P04637 whole entry, looked up): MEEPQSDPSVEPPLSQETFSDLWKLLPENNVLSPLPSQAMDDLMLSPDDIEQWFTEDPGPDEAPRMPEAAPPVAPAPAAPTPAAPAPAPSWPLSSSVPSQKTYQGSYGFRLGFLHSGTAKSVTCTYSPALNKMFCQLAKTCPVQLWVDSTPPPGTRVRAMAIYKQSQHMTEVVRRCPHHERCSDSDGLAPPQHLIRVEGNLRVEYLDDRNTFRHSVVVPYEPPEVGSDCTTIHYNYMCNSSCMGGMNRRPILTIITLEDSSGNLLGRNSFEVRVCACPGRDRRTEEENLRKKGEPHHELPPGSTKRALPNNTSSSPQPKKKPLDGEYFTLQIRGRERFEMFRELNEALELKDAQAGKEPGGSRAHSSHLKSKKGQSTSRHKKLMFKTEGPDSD
# Outline: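 NCI-H358 cells pre-induced 24 h with 10 ng/ml doxycycline to express N-terminal eGFP-delta133p53alpha, then dosed 24 h at 37C without doxycycline; fixed, Hoechst-stained, GFP intensity by laser scanning cytometry, normalized to DMSO (0%) and 57.5 uM 5-azacytidine (100%).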
# [2] = BET inhibitor-based combinations targeting novel dependencies in MECOM-rearranged (r) AML: OCI-AML3 cell line (AID 2202232); details: Potency: OCI-AML3 viability; also: nearly all actives have a fitted effect of over 35% in size; also: potency is read from the fitted curve at half-maximal effect
# Outline: (§1)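 500 cells/well; 11-pt dose curve; 48 h, standard incubator; CellTiter-Glo luminescence after 15 min RT; DMSO/empty-well normalization; AUC plus Z-AUC (mean-centered within each line).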
# [3] = BET inhibitor-based combinations targeting novel dependencies in MECOM-rearranged (r) AML: HNT-34 cell line (AID 2202234); also: nearly all actives have a fitted effect of over 35% in size; also: potency is read from the fitted curve at half-maximal effect
# Outline: (§2)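 Cells were plated at 500 per well and exposed to each drug across an 11-point dose range for 48 hr at standard incubator conditions. Viability was read by CellTiter-Glo luminescence, and activity was expressed as AUC and per-cell-line Z-transformed AUC.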
# [4] = BET inhibitor-based combinations targeting novel dependencies in MECOM-rearranged (r) AML: AML-191 cell line (AID 2202236; also: nearly all actives have a fitted effect of over 35% in size; also: potency is read from the fitted curve at half-maximal effect)
# Outline: as §1
# [5] = BET inhibitor-based combinations targeting novel dependencies in MECOM-rearranged (r) AML: AML-194 cell line (AID 2202237; also: nearly all actives have a fitted effect of over 40% in size; also: potency is read from the fitted curve at half-maximal effect)
# Outline: as §1
# [6] = BET inhibitor-based combinations targeting novel dependencies in MECOM-rearranged (r) AML: UCSD-AML1 cell line (AID 2202235); also: nearly all actives have a fitted effect of over 40% in size; also: potency is read from the fitted curve at half-maximal effect
# Outline: as §2
# [7] = BET inhibitor-based combinations targeting novel dependencies in MECOM-rearranged (r) AML: MV-4-11 cell line (AID 2202233); also: nearly all actives have a fitted effect of over 45% in size; also: potency is read from the fitted curve at half-maximal effect
# Outline: as §2
# [8] = target: Cellular tumor antigen p53 (Homo sapiens) (UniProt P04637); test: Primary qHTS for small molecule compounds that upregulate eGFP-tagged delta133p53alpha (in C-terminal) cells. (AID 2060324)
# Outline: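 NCI-H358 cells with doxycycline-inducible D133p53a-eGFP (C-terminal tag), pre-induced 24 h with 100 ng/ml doxycycline, plated 800/well in doxycycline-free medium and treated 24 h at 37 °C with compound titrations. Cells were then fixed and Hoechst-stained, and GFP intensity was read by laser scanning cytometry.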
# [9] = target: Aldehyde dehydrogenase, mitochondrial (Homo sapiens) (UniProt P05091); test: qHTS for Inhibitors of the Aldehyde Dehydrogenase Family (ALDH2) Validation screens (AID 2061302; active = well fitted inhibition curve with a large enough effect; title and protocol of this record describe different tests)
smiles,measurement,setting,value
CC(C)(C)c1cnc(CSc2cnc(NC(=O)C3CCNCC3)s2)o1,Potency,[1],968 nM (active)
same,Potency,[2],372 nM (active)
same,Potency,[3],235 nM (active)
same,Potency,[4],742 nM (active)
same,Potency,[5],742 nM (active)
N#CC1(c2ccc(NC(=O)c3cccnc3NCc3ccncc3)cc2)CCCC1,activation,[1],-7.07%
same,Potency,[2],inactive
same,Potency,[6],inactive
same,Potency,[4],inactive
same,Potency,[5],inactive
CNC(=O)c1cc(COc2nnc(Nc3ccc(Cl)cc3)c3ccoc23)ccn1,activation,[1],-2.64%
same,Potency,[2],inactive
same,Potency,[5],inactive
CCn1cc(C(=O)O)c(=O)c2cc(F)c(N3CCN(C)CC3)cc21,activation,[1],-2.51% and -35.6%
same,Potency,[2],inactive
same,Potency,[3],inactive
same,Potency,[6],inactive
same,Potency,[4],inactive
same,Potency,[5],inactive
O=C1CN2Cc3c(ccc(Cl)c3Cl)N=C2N1,activation,[1],-11.4%
same,Potency,[2],inactive
same,Potency,[3],inactive
same,Potency,[6],inactive
same,Potency,[4],inactive
same,Potency,[5],inactive
Cc1cccc(N(C)C(=S)Oc2ccc3ccccc3c2)c1,activation,[1],2.82% and 1.76%
same,Potency,[2],inactive
same,Potency,[3],inactive
same,Potency,[6],inactive
same,Potency,[5],inactive
NC1=N[C@H]2[C@H](CS[C@H]2CCCCC(=O)O)N1,activation,[1],-4.3%
same,Potency,[2],inactive
same,Potency,[7],inactive
same,Potency,[4],inactive
same,Potency,[5],inactive
COc1cc2ncnc(Nc3cc(Br)c(O)c(Br)c3)c2cc1OC,activation,[1],26.5%
same,Potency,[7],7420 nM (active)
same,Potency,[3],18600 nM (active)
same,Potency,[6],26300 nM (active)
CCn1c(-c2nonc2N)nc2cnc(Oc3cccc(NC(=O)c4ccc(OCCN5CCOCC5)cc4)c3)cc21,activation,[1],-20.5%
same,Potency,[7],332 nM (active)
O=c1c(-n2ccnn2)c[nH]n1-c1cc(N2CCOCC2)ncn1,activation,[1],44.9%
same,Potency,[7],20900 nM (active)
C[C@@H]1C(=O)O[C@H]2CC34[C@H]5C[C@@H](C(C)(C)C)C36[C@H](OC(=O)[C@@H]6O)O[C@@]4(C(=O)O5)[C@]21O (some centres undefined),activation,[1],14%
same,Potency,[2],inactive
same,Potency,[7],inactive
same,Potency,[6],inactive
N=c1c[n+](N2CCOCC2)[n-]o1,Potency,[8],inactive
same,Potency,[9],inactive
